According to PubChem BioAssay (NCATS):
Inconclusive results are not listed. Unmarked numbers belong to inactive results. Activity calls are given as the source filed them. Calls come from the whole dose curve; as a rule, active = well fitted cell-killing curve with a large enough effect; inconclusive = small, poorly fitted or top-dose-only effect, or effect the other way; inactive = flat fitted curve, though single readings scatter.

assay: S16 Schwann cell viability assay (CellTiter-Glo assay) (AID 624031); settings: S16 rat Schwann cells viability, 24 h; series mostly up to 57.5 µM; activity change, negative = cytotoxicity: at the top concentration; note: nearly all actives have a fitted effect of over 70% in size;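 for activity change, negative = cytotoxicity: native untransfected S16 rat Schwann cells; cellular ATP luminescence as a viability measure; plate controls were DMSO-treated cells for no effect and cell-free wells for full effect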
In short: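 Parental S16 cells, 24 h compound, 37 °C. ATP-luminescence viability; DMSO = 0% activity, empty wells as reference; curves classified by fit quality and efficacy.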
Potency is the fitted concentration of half-maximal effect.

Structure (SMILES) | Potency | activity change, negative = cytotoxicity
C=CCNC1=C2C[C@@H](C)C[C@H](OC)[C@H](O)[C@@H](C)/C=C(\C)[C@H](OC(N)=O)[C@@H](OC)/C=C\C=C(/C)C(=O)NC(=CC1=O)C2=O | 16.1 µM (active) | –
CN[C@H]1CC[C@@H](c2ccc(Cl)c(Cl)c2)c2ccccc21 | 28.7 µM (active) | –
COC1C(OC(=O)/C=C/C=C/C=C/C=C/C(=O)O)CCC2(CO2)C1C1(C)OC1CC=C(C)C (stereo not drawn) | – | 15%
